# Data taken from ChEMBL document CHEMBL1157539, “Thousands of chemical starting points for antimalarial lead identification” (Nature, 2010).
# Test system: HepG2
# Assay: GSK_TCMDC: Percent inhibition of human HepG2 cell line. Test compounds present at 10uM.
# Type: functional
row,SMILES,Inhibition
1,Cc1cccc2nc(-c3cccc(-c4ccc(NC(=O)C(C)C(=O)NC(C)C)cc4)c3)[nH]c12 (stereo not given),13%
2,Cc1ccc(C(=O)Nc2ccc(OC3CCN(CCC(C)C)C3)c(Cl)c2)cc1.O=C(O)C(F)(F)F (stereo not given),63%
3,CC(C)(C)C(=O)Nc1ccc(C(=O)Nc2cccc(-c3nc4ccccc4[nH]3)c2)cc1,56%
4,Cc1ccc(NC(=O)c2ccc(CN3CCCN(Cc4cccc(C#N)c4)CC3)cc2)cc1F.O=C(O)C(F)(F)F,49%
5,CCN(CC)CC(O)CNc1c2ccc([N+](=O)[O-])cc2nc2cc(OC)c(OC)cc12.Cl (stereo not given),78%
6,COc1ccccc1OCCN(CC(O)COc1cccc2[nH]c3ccccc3c12)CC(O)COc1cccc2[nH]c3ccccc3c12 (stereo not given),16%
7,CCCCCN1CCC(NS(=O)(=O)c2cccc(C(=O)Nc3ccc(Cl)cc3)c2)CC1.O=C(O)C(F)(F)F,24%
8,Cl.Oc1ccc(Nc2nc(N3CCCC3)c3ccccc3n2)cc1,10%
9,O=C(NCCCCCN1CCC(c2c[nH]c3ccccc23)CC1)c1ccc(Cl)c(Cl)c1,48%
10,O=S(=O)(Nc1ccc(CCN2CCCCC2CCN2CCCC2)cc1)c1cccc2cccnc12 (stereo not given),20%
11,CCOc1ccc2c(=NN=Cc3ccccn3)cc(C)[nH]c2c1,19%
12,Cc1cccc(C(O)CNc2ccnc(Nc3cccc(-c4csc(C)n4)c3)n2)c1 (stereo not given),29%
13,O=C(/C=C/c1ccc(Cl)c(Cl)c1)NCCCCCN1CCC(C(=O)Nc2ccc(F)c(Cl)c2)CC1,25%
14,CCN1CCCC(Nc2ccnc3cc4ccccc4cc23)C1 (stereo not given),38%
15,COc1ccc(Nc2nccc(NCCNC(=O)c3cc4ccccc4s3)n2)cc1,6%
16,O=C(C=Cc1ccc(Cl)c(Cl)c1)NCCCCCN1CCCC(CCCNC(=O)c2cccs2)C1 (stereo not given),24%
17,Cc1nn(CC(C)C)c2sc(C(=O)Nc3nc(-c4ccccn4)cs3)cc12,29%
18,Cc1cccc2nc(-c3ccc(-c4cccc(NC(=O)Nc5ccccc5)c4)cc3)[nH]c12,18%
19,Cc1nc(-c2nc(NCc3ccncc3)ncc2-c2ccsc2)sc1C,8%
20,O=C(O)C(F)(F)F.c1ccc(CCNCc2ccc(-c3ccc(CNC4CCN(Cc5ccccc5)CC4)cc3)nc2)cc1,34%

row,SMILES,Inhibition
1,Nc1ncc(-c2cn[nH]c2)cc1-c1nc2ccc(Cl)cc2[nH]1,46%
2,CN(C)CCNCc1ccc(-c2ccc3c(Nc4ccc(Cl)cc4F)ccnc3c2)o1,14%
3,COc1ccc(Nc2ncc(Cl)c(Nc3cccnc3C(N)=O)n2)cc1N1CCN(C)CC1.Cl,77%
4,Cc1ccc(S(=O)(=O)c2nc(S(=O)(=O)c3ccccc3)sc2NCC2CCCO2)cc1 (stereo not given),4%
5,CC(CN(C)C)C(=O)Nc1ccc(-c2ccc(-c3nc4cc(C(F)(F)F)ccc4[nH]3)cc2)cc1 (stereo not given),14%
6,Cc1ccc(N2C(N)=NC(N)=NC2(C)C)cc1Cl.Cl,66%
7,CC(C)C[C@@H](C(=O)N[C@@H](CCCCNC(=O)OCc1ccccc1)C(=O)Nc1nccs1)[C@H](C)N(O)C=O,0%
8,Cc1nc2nc(N)nc(N)c2c(C)c1Cc1ccccc1Br.Cl,65%
9,Cn1cc(C(=O)Nc2cccc(-c3cccc(-c4nc5cc(F)ccc5[nH]4)c3)c2)n(C)c1=O,15%
10,CC(C)CC(=O)N1CCNC[C@@H]1C(=O)NCCSCc1c(F)cccc1Cl.O=C(O)C(F)(F)F,1%
11,O=C(N[C@@H](CC1CCCCC1)C(=O)NCCN1CCCC1)c1ccc(O)c(-c2ccc(Cl)c(Cl)c2)c1,16%
12,CCNc1cc(C(=O)N[C@@H](Cc2ccccc2)[C@H](O)CNC(CC)c2cccc(Cl)c2)cc(N2CCCCS2(=O)=O)c1.Cl (stereo not given in full),12%
13,Cc1[nH]c(C)c(-c2ccc(Oc3ccc(OC(F)(F)F)cc3)cc2)c(=O)c1Br,0%
14,O=C(Nc1cc(F)cc(F)c1)NC1CCN(CCCCCNC(=O)C2CC2c2ccc(Cl)c(Cl)c2)CC1 (stereo not given),49%
15,O=C(O)C(F)(F)F.c1ccc2[nH]c(-c3ccc(-c4ccc(CNCC5CCCO5)cc4)s3)nc2c1 (stereo not given),27%
16,COc1ccc(-c2cccc(NC(=O)c3cccc(C#N)c3)c2)cc1CN(C)CCN(C)C.O=C(O)C(F)(F)F,0%
17,Clc1ccc(CNCCCCCCNCc2ccc(Cl)cc2)cc1.O=C(O)c1ccc2ccccc2c1O,53%
18,O=C(O)C(F)(F)F.c1ccc(CNCc2cccc(-c3ccc(-c4nc5ccccc5[nH]4)cc3)c2)cc1,10%
19,Cc1cc(-c2cccc(CNC3CCN(C)CC3)c2)ccc1S(=O)(=O)NCCc1ccccn1.O=C(O)C(F)(F)F,22%
20,O=C(Nc1cccc(-c2ccc(CN3CCCC3)cc2)c1)c1ccc(Cl)cc1.O=C(O)C(F)(F)F,29%
